Of roughly 7,900 targets only a part is listed; those with a hit were picked by preference. About 0.6% of all pairs of compound and target were hits. Unmarked numbers belong to inactive results.
Assays:
Experiment in all cases: log2 fold change, soluble protein after heating vs DMSO (PISA); higher = thermal stabilisation; K562 cells, 10 uM, 30 min; active = over 0.2 and 3.5 SD of the protein, either way, in both replicates (recomputed)
[1] = compound: C1COCCN1CCN2C3=CC=CC=C3N=C2NC(=O)C4=CC(=CC=C4)[N+](=O)[O-] [IRAK-1-4 Inhibitor I]
Summary of the method: (§1)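 K562 cells (2×10^6 cells/mL) were treated with 10 μM compound for 30 min, and aliquots were heated for 3 min over 48°C-58°C. Pooled aliquots were extracted in PBS with 0.5% NP-40 at 4°C, and the supernatant after 21,000xg for 90 min was measured by TMTpro 16plex LC-MS/MS with channel sums equalised. Reported thermal stability, relative to control samples and from duplicates, is a log2 fold change.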

[2] = compound: C=CC(=O)N1CCC[C@@H](n2nc(-c3ccc(Oc4ccccc4)cc3)c3c(N)ncnc32)C1 [ibrutinib]
Summary of the method: as §1

[3] = compound: CC(=O)c1cnc2ccc(-c3cc(Cl)c(O)c(Cl)c3)nc2c1N[C@H]1CC[C@H](CN(C)C)CC1
Summary of the method: as §1

[4] = compound: CC(C)(C)Cn1c(N)nc2ccc(-c3[nH]c(C(C)(C)C)nc3-c3ccc(F)cc3)nc21 [ralimetinib]
Summary of the method: as §1

[5] = compound: CC(C)(O)CC(=O)NCCn1ccc2ncnc(Nc3ccc(Oc4cccc(C(F)(F)F)c4)c(Cl)c3)c21
Summary of the method: as §1

[6] = compound: CC(C)C1=C2N=C(C=C(N2N=C1)NCC3=CC=CC=C3)NCCCCCCN
Summary of the method: as §1

[7] = compound: CC(C)C[C@@H](C=O)NC(=O)[C@H](CC(C)C)NC(=O)[C@H](CC(C)C)NC(=O)OCc1ccccc1
Summary of the method: as §1

[8] = compound: CC(C)N(C[C@H]1O[C@@H](n2cnc3c(N)ncnc32)[C@H](O)[C@@H]1O)[C@H]1C[C@@H](CCc2nc3cc(C(C)(C)C)ccc3[nH]2)C1 [pinometostat]
Summary of the method: as §1

[9] = compound: CC1=C(C(CC(=O)N1)C2=CC=C(C=C2)C(F)(F)F)C(=O)NC3=C(C=C4C(=C3)C=NN4)F
Summary of the method: as §1

[10] = compound: CC1=C(C2=C(C=C1)C(=O)C3=CC=CC=C3N2CCCN)C
Summary of the method: as §1

[11] = compound: CC1=C(C=C(C=C1)NC(=O)C2=CC(=CC=C2)C(C)(C)C#N)NC3=CC4=C(C=C3)N=CN(C4=O)C
Summary of the method: as §1

[12] = compound: CC1=C(C=C(C=C1)NC(=O)C2=CC(=CC=C2)N(C)C)NC(=O)C3=CC=C(C=C3)O
Summary of the method: as §1

[13] = compound: CC1=CC=C(C=C1)SC2=C3C=C(SC3=CN=C2)C(=O)N
Summary of the method: as §1

[14] = compound: CC1=NC(=CC=C1)C2=C(N=C(N2)C(C)(C)C)C3=CC4=NC=CN=C4C=C3
Summary of the method: as §1

[15] = compound: CCCCN(Cc1ccc(C(=O)NO)cc1)C(=O)Nc1ccccc1 [Nexturastat A]
Summary of the method: as §1

[16] = compound: CCCS(=O)(=O)Nc1ccc(F)c(C(=O)c2c[nH]c3ncc(-c4ccc(Cl)cc4)cc23)c1F [vemurafenib]
Summary of the method: as §1

[17] = compound: CCCS(=O)(=O)Nc1ccc(F)c(C(=O)c2c[nH]c3ncc(Cl)cc23)c1F
Summary of the method: as §1

[18] = compound: CCCc1cc(C)[nH]c(=O)c1CNC(=O)c1cc(-c2ccnc(N3CCN(C)CC3)c2)cc2c1cnn2C(C)C
Summary of the method: as §1

[19] = compound: CCN(CC)Cc1ccc2cc(COC(=O)Nc3ccc(C(=O)NO)cc3)ccc2c1 [givinostat]
Summary of the method: as §1

[20] = compound: CCN(CCCOc1ccc2c(Nc3cc(CC(=O)Nc4cccc(F)c4)[nH]n3)ncnc2c1)CCOP(=O)(O)O [barasertib]
Summary of the method: as §1

Sequence of UniProt Q8WVY7 (Q8WVY7 whole entry, looked up): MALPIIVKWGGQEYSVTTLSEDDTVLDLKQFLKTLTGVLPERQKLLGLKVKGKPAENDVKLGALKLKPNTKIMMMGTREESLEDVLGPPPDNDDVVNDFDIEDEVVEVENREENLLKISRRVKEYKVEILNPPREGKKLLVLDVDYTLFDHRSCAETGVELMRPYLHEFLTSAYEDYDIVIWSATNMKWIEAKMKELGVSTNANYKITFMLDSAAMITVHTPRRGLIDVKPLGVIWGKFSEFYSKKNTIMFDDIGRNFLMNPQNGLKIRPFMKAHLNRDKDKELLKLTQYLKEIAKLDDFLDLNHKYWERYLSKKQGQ
Sequence of UniProt Q8NDZ6 (Q8NDZ6 whole entry, looked up): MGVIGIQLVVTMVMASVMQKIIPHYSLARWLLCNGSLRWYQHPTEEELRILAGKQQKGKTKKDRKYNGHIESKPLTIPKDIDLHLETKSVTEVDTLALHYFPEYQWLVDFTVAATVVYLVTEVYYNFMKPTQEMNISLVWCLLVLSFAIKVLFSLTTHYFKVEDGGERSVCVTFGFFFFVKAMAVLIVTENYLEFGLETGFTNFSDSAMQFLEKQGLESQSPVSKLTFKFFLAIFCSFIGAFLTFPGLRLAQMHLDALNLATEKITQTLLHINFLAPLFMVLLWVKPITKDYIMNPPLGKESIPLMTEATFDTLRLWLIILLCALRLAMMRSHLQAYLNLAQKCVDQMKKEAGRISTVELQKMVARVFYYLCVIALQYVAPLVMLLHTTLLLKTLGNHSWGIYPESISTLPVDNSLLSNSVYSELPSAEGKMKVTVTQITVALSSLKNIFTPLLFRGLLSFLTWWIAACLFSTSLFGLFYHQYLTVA
Sequence of UniProt Q8NCE0 (Q8NCE0 whole entry, looked up): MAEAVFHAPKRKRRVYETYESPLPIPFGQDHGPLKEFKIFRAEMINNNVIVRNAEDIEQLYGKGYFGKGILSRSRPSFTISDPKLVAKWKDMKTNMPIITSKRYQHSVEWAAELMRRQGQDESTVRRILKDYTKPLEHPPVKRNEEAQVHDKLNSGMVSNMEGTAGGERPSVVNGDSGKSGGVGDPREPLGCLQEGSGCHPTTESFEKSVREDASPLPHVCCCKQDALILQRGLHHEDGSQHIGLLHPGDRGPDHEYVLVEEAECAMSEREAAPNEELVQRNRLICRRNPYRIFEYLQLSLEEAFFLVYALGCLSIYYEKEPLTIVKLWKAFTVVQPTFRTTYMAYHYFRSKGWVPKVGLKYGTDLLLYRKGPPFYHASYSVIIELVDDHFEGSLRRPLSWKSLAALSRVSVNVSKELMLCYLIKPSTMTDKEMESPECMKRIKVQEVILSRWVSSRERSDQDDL
Sequence of UniProt P61960 (P61960 whole entry, looked up): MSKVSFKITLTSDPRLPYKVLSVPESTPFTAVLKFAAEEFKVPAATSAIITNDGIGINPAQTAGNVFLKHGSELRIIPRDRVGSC
Sequence of UniProt Q9H270 (Q9H270 whole entry, looked up): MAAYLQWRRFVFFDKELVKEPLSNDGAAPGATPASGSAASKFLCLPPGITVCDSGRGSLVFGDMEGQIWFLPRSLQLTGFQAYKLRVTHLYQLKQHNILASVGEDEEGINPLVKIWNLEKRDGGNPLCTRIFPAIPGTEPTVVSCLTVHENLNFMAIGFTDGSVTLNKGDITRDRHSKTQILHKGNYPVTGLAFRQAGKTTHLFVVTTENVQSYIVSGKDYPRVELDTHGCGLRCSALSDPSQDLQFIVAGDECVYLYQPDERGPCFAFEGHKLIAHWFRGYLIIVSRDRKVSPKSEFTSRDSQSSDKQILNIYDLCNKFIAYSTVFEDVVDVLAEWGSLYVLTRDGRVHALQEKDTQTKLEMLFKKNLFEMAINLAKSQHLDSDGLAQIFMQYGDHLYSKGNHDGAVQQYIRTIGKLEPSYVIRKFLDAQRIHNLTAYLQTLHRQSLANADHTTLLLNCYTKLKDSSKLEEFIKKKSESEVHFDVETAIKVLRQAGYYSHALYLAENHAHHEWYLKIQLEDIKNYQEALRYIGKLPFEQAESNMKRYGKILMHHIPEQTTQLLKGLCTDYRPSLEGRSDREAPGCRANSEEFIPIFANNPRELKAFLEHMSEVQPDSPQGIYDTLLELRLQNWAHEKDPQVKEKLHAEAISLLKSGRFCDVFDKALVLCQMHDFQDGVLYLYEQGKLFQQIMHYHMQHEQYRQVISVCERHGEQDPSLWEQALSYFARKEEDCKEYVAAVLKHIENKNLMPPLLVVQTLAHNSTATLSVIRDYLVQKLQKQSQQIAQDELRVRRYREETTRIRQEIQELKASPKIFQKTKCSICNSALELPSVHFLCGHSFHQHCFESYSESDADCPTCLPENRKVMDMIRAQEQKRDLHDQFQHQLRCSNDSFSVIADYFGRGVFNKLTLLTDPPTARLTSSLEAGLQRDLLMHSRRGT
Sequence of UniProt Q14139 (Q14139 whole entry, looked up): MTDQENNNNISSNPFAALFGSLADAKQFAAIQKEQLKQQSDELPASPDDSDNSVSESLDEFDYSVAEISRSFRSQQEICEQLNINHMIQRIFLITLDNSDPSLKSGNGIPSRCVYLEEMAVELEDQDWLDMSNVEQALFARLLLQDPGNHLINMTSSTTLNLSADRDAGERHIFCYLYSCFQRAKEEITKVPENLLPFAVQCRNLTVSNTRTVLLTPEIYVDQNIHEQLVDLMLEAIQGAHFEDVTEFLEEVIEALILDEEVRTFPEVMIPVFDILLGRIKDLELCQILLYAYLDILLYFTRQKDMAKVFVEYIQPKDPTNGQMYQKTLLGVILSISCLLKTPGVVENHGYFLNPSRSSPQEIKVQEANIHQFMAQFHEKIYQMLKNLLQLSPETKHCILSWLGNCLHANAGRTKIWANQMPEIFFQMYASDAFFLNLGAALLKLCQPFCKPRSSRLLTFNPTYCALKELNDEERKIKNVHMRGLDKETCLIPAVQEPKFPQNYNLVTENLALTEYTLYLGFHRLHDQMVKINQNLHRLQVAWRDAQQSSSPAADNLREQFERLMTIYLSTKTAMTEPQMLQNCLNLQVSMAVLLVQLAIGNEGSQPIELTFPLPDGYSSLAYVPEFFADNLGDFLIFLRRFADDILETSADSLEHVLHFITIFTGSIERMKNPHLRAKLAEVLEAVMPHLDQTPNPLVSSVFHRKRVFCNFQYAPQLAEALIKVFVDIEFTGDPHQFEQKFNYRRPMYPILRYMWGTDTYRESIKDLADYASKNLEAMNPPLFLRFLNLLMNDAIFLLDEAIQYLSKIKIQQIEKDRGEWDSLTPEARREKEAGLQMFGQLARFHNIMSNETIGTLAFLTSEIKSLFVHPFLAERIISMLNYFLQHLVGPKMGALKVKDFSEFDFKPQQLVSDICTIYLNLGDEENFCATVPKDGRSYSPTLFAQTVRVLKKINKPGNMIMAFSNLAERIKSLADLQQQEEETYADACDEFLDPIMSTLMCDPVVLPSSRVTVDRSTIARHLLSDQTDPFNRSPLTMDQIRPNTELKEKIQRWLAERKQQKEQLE
Sequence of UniProt Q8TBZ6 (Q8TBZ6 whole entry, looked up): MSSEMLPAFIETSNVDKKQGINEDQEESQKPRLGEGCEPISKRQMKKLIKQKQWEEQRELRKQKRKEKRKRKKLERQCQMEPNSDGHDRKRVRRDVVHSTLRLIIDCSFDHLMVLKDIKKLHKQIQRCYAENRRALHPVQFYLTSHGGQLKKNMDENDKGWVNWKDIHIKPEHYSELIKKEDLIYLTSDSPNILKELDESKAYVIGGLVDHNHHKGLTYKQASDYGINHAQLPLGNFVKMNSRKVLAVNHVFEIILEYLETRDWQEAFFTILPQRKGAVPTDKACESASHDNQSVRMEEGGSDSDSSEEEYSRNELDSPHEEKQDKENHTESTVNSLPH
Sequence of UniProt Q9Y4E8 (Q9Y4E8 whole entry, looked up): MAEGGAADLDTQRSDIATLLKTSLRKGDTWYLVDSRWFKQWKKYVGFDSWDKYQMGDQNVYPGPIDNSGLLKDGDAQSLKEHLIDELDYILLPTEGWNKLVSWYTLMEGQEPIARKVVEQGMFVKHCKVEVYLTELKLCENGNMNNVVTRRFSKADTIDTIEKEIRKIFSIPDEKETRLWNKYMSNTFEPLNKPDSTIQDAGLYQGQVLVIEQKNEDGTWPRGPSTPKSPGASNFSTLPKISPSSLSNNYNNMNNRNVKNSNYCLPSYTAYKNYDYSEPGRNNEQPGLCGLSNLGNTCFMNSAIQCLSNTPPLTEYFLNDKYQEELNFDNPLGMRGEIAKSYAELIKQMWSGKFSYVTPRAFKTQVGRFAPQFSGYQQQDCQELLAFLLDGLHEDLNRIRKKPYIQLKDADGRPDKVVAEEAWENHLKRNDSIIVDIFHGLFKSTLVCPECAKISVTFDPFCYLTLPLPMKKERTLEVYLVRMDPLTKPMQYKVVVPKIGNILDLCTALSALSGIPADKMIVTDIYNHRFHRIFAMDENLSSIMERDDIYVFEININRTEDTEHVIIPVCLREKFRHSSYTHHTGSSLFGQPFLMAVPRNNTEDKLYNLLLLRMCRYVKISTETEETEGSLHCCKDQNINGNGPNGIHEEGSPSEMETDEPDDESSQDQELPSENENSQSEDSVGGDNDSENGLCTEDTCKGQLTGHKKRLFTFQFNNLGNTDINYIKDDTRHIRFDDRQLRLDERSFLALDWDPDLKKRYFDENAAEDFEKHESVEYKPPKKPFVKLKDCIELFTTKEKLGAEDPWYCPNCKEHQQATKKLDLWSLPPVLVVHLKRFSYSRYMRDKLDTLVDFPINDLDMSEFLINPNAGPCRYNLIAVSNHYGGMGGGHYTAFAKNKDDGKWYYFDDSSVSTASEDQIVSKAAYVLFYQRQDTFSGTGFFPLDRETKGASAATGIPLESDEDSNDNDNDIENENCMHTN
Sequence of UniProt Q15388 (Q15388 whole entry, looked up): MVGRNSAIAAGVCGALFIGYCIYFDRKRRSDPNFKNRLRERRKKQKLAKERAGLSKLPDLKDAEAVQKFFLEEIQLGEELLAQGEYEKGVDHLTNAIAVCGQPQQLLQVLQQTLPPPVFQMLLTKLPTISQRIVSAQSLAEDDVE

Target	log2 fold change [1]	log2 fold change [2]	log2 fold change [3]	log2 fold change [4]	log2 fold change [5]	log2 fold change [6]	log2 fold change [7]	log2 fold change [8]	log2 fold change [9]	log2 fold change [10]	log2 fold change [11]	log2 fold change [12]	log2 fold change [13]	log2 fold change [14]	log2 fold change [15]	log2 fold change [16]	log2 fold change [17]	log2 fold change [18]	log2 fold change [19]	log2 fold change [20]
WNK1 isoform 7 (UniProt Q9H4A3)	0.015	0.01	-0.213	-0.045	0.017	-0.005	0.476 (active)	0.004	-0.011	0.027	-0.047	0.426	-0.006	-0.019	-0.03	-0.023	0.004	-0.006	0.03	0.032
TMEM177 (UniProt Q53S58)	0.06	0.079	0.007	-0.068	-0.023	-0.131	0.045	-0.02	-0.007	0.028	0.043	0.045	-0.008	0.048	-0.092	0.05	0.05	-0.038	0.005	-0.019
UBLCP1 (UniProt Q8WVY7)	-0.029	-0.072	-0.057	-0.104	-0.061	-0.027	0.191	0.017	-0.023	-0.155	-0.011	-0.078	-0.03	0.03	0.025	0.076	0.093	-0.006	0.122	0.057
USP15 (UniProt Q9Y4E8)	-0.028	-0.034	0.008	-0.004	-0.067	-0.154	0.012	0.012	0	-0.019	0.025	-0.044	0.023	0.027	-0.001	0.04	0.053	0.041	0.025	0.06
XPO5 (UniProt Q9HAV4)	-0.004	-0.027	0.032	0.001	-0.141	-0.21	-0.021	-0.01	0	-0.204 (active)	0.031	-0.039	0.054	0.031	-0.053	0.013	0.056	0.014	-0.029	0.029
TSEN2 (UniProt Q8NCE0)	0.073	-0.022	-0.116	-0.034	-0.127	0.033	-0.001	0.004	0.055	0.027	0.306 (active)	0.015	0.014	-0.02	-0.013	0.058	0.063	0.097	0.012	0.073
TOMM20 (UniProt Q15388)	0.006	0	0.003	-0.017	0.118	-0.343 (active)	0.047	0.022	-0.021	0.018	0.058	0.044	0.04	-0.019	0.019	-0.024	0.092	0.026	0.011	0.021
UFM1 (UniProt P61960)	0.219	0.026	0.003	0	-0.117	0.06	0.055	0.013	-0.057	0.133	0.031	-0.046	0.06	0.183	-0.04	0.07	0.041	-0.083	0.087	-0.014
TRMT10A (UniProt Q8TBZ6)	0.056	-0.009	-0.065	-0.006	-0.107	-0.075	-0.01	0.042	0.02	0.066	0.006	-0.004	0.063	0.031	-0.079	0.014	-0.017	-0.011	-0.004	-0.019
XPO1 (UniProt O14980)	-0.013	-0.045	0.011	0.018	-0.196	-0.282 (active)	-0.04	-0.013	-0.001	-0.011	0.072	-0.063	0.025	0.081	-0.061	0.086	0.101	-0.011	0.024	0.039
UBE4A isoform 2 (UniProt Q14139)	-0.114	-0.125	-0.017	0.02	-0.032	-0.376 (active)	0.096	0.093	0.098	0.041	-0.064	-0.058	-0.029	0.01	0.061	0.048	0.097	0.021	0.073	0.065
VPS11 (UniProt Q9H270)	0.115	-0.038	-0.032	0.038	-0.069	-0.375 (active)	0.062	0.011	0.016	0.031	0.016	-0.003	0.002	0.076	0.107	0.016	0.073	0.031	-0.058	0.017
VPS33B (UniProt Q9H267)	-0.049	-0.041	-0.068	0.057	-0.107	-0.178	0.098	0.156	0	0.049	-0.05	-0.037	-0.015	-0.02	0.032	0.087	0.069	0.111	0.029	0.088
TRAM1 (UniProt Q15629)	-0.036	-0.051	-0.032	-0.014	-0.016	-0.889 (active)	0.012	-0.011	0.016	0.119	0.024	-0.063	-0.006	0.048	0.005	0.027	0.02	-0.101	0.028	0.015
TMEM161B (UniProt Q8NDZ6)	0.06	-0.039	0.008	-0.097	-0.227 (active)	-0.052	0.015	-0.002	-0.031	0.022	0.003	-0.012	0.026	0.008	-0.063	0.079	0.053	0.012	0.032	-0.037
